System in one test: not listed separately
Kind of test: anti-His antibody binders, primary screen, artefact control for SMM control protein annotation, biochemical, small-molecule microarray, 635 nm fluorescence (AID 1128).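 Also: score merges feature fluorescence with signal-to-noise for each printed compound spot.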 As to conditions: anti-His Alexa647 antibody binding, higher = more signal.
Molecule `O=P(NCC1(CC2(c3ccccc3)CO2)CC1)(c1ccccc1)c1ccccc1` (configuration not stated) displayed a composite z-score of 0.618.

Molecule `CCOC(=O)C1=CC[C@@H](c2ccccc2)N(S(=O)(=O)c2ccc(C)cc2)[C@H]1c1ccc(C#N)cc1` yielded a composite z-score of 1.

On to `COc1cc(NN2C(C(O)c3ccccc3)C=CC3C(=O)N(c4ccccc4)C(=O)C32)cc(OC)c1OC` (configuration not stated), for which the composite z-score is 1.67.

As for `Cn1c2c(c3ccccc31)C(=O)C1NC2C=CC1(C)C(=O)OCc1ccccc1` (configuration not stated), the composite z-score was 0.262.

Take `Cc1ccc(S[C@]2(C(=O)NCCN3CCOCC3)CC(=O)N(C3CCCCC3)[C@@H]2c2ccc(CO)cc2)cc1`: the composite z-score stood at 1.81.

`COCCOC(=O)N1C(=O)[C@@]2(c3cc(C#CC4=CCCCC4)ccc31)[C@H](c1ccc(OCCO)cc1)N1[C@H](c3ccccc3)[C@H](c3ccccc3)OC(=O)[C@H]1[C@@H]2C(=O)Nc1nc2ccccc2s1`: the composite z-score is 0.317.

A further test deals with Human papillomavirus type 1a E7 protein (residues 1-88). Description: HPV1a E7 small-molecule binders, primary screen, biochemical, small-molecule microarray, residues 1-88, 635 nm (AID 1129). The settings on record: small-molecule microarray binding, fluorescence 635 nm; higher = more signal.
Molecule `C[N+](C)(C)CCCCNC(=O)[C@H]1C[C@H]2C(=O)N3CCC[C@H]3C(=O)N2[C@H]1c1ccc(O)cc1` yielded a composite z-score of -0.0698.

Regarding `O=S(=O)(NCCCO)c1ccc(Br)cc1`, the composite z-score amounted to 0.918.

`Cc1ccc(S(=O)(=O)N2CC(C(=O)O)=CCC2c2ccccc2)cc1` (configuration not stated): the composite z-score was -0.2.

The molecule `C=CCOC(=O)[C@H]1[C@@H]2C(=O)O[C@@H](c3ccccc3)[C@@H](c3ccccc3)N2[C@@H](c2ccc(OCCOC(=O)[C@@H]3C[C@@H]4C(=O)NCC(=O)N4[C@@H]3c3ccc(O)cc3)cc2)[C@]12C(=O)Nc1ccc(I)cc12` returned a composite z-score of 1.22.

`CC(=O)NCCCC[C@@H]1NC(=O)[C@@H]2C[C@H](C(=O)NCCCCCC[N+](C)(C)C)[C@H](c3cccc(OCCO)c3)N2C1=O` came in with a composite z-score of 1.17.

On to `C/C=C/[C@H](CCn1cc([C@H](O)c2ccccc2)nn1)[Si](C)(C)c1ccc(OC)cc1`, for which the composite z-score was -0.559.

Regarding `CCCNC(=O)[C@@]1(C)c2ccccc2C(=O)N(Cc2cc(C(F)(F)F)cc(C(F)(F)F)c2)[C@H]1c1ccc(CO)cc1`, the composite z-score was 0.903.

`C=C(CCCC)/C(=C/C[C@H](OC(C)=O)c1ccc(CO)o1)c1cc(C(=O)OC)ccc1OC`: the composite z-score came to 0.596.

`C=CCCN(CC#C[C@H]1Oc2ccccc2S(=O)(=O)N2CCC[C@@H]12)S(=O)(=O)c1ccc(C)cc1` showed a composite z-score of 0.136.

`CN1C(=O)C2C=CC(C(O)C(c3ccccc3)c3ccccc3)N(Nc3ccccc3)C2C1=O` (configuration not stated): the composite z-score was found to be 1.19.

In the case of `O=C1OCCC/C=C\[C@H]2OC34C=CCN(CCN5CCOCC5)C(=O)[C@H]3N(CCO)C(=O)[C@@H]4C12` (some centres not stated), the composite z-score was -1.64.

The molecule `COCCOC(=O)N1C(=O)[C@@]2(c3cc(C#CC4(O)CCCCCC4)ccc31)[C@H](c1ccc(O)cc1)N1[C@H](c3ccccc3)[C@H](c3ccccc3)OC(=O)[C@H]1[C@@H]2C(=O)N1CCc2cc(OC)c(OC)cc2C1` gave a composite z-score of -0.183.

Consider `COCCn1c(C(=O)N2CCCC2)cc2c1C[C@H]1CN(C(=O)c3ccccc3)[C@@](Cc3ccc(OC)cc3)(C(=O)OC)[C@@H]21`, for which the composite z-score amounted to 1.02.

In the case of `Cc1cc(C)c(C(O)C2C=CC3C(=O)NC(=O)C3N2Nc2ccccn2)c(C)c1` (configuration not stated), the composite z-score is 1.03.

`CC(c1ccccc1)C(O)C1C=CC2C(=O)N(Cc3ccccc3)C(=O)C2N1n1cnnc1` (configuration not stated) displayed a composite z-score of 0.914.

Molecule `O=C(NCC(O)CO)[C@@]1(Cc2ccccc2)N=C(c2ccc(OCCCO)cc2)O[C@H]1c1ccccc1` (some centres not stated) returned a composite z-score of 1.2.

In the case of `CC(c1ccccc1)C(O)C1C=CC2C(=O)N(c3ccccc3)C(=O)C2N1Nc1ccccc1F` (configuration not stated), the composite z-score was 1.2.

`C=CC[C@@]1(C(=O)NCc2ccccc2)N=C(c2ccc(OCCCO)cc2)O[C@@H]1c1ccccc1CN=[N+]=[N-]` showed a composite z-score of 1.22.

`C=CCN1C(=O)[C@]2(Cc3ccccc31)N=C(c1ccc(OCCCO)cc1)O[C@@H]2c1ccccc1` gave a composite z-score of 1.22.

Molecule `CCCCC(=O)N(Cc1ccccc1F)[C@@H]1CC(C(=O)NCCO)=C[C@H](Oc2c(I)cc(CO)cc2OC)[C@H]1O` yielded a composite z-score of 1.25.

`Cc1c(NC(=O)/C(C#N)=C/C=C/c2ccccc2)c(=O)n(-c2ccccc2)n1C` registered a composite z-score of 0.466.

The molecule `CC(C)(C)OC(=O)CC[C@]1(C(=O)NCC(O)CO)N=C(c2ccc(OCCCO)cc2)O[C@H]1c1ccccc1CN=[N+]=[N-]` (some centres not stated) had a composite z-score of 0.705.

Consider `CCCC[C@@H]1C[C@H]1[C@@H](NC(=O)c1ccco1)c1ccccc1`, for which the composite z-score was -1.

For the molecule `NC(=O)NCC#Cc1ccc2c(c1)[C@]1(C(=O)N2)[C@H](c2ccccc2OCCO)N2[C@H](c3ccccc3)[C@H](c3ccccc3)OC(=O)[C@H]2[C@@H]1C(=O)N1CCCCCCC1`, the composite z-score came to 1.25.

Molecule `C=C(COC)C(=O)CC[C@H](OC(=O)c1cccnc1)c1ccccc1OCCO` came in with a composite z-score of 1.16.

Regarding `C=C(C(=O)CC[C@@H](OC(=O)c1cccnc1)c1ccc(CO)o1)C(C)C`, the composite z-score is 0.799.

Take `O=C1O[C@H](c2ccccc2)[C@H](c2ccccc2)N2[C@H]1[C@@H](C(=O)Nc1nc3ccccc3s1)[C@]1(C(=O)Nc3ccc(C#CC4=CCCCC4)cc31)[C@H]2c1ccc(OCCO)cc1`: the composite z-score came to 1.18.

Turning to `COCCOC(=O)N1C(=O)[C@@]2(c3cc(C#Cc4ccc(OC)cc4)ccc31)[C@H](C(N)=O)[C@H]1C(=O)O[C@H](c3ccccc3)[C@H](c3ccccc3)N1[C@@H]2c1ccc(O)cc1`, the composite z-score was -0.923.

For the molecule `CN1C(=O)C2C(C1=O)C1C=C(c3ccc(CO)cc3)C2C(C2CC2)N1Cc1sc2ccccc2c1Cl` (configuration not stated), the composite z-score came to 1.26.

Regarding `CC1CC/C=C\[C@H]2OC34C=CCN(Cn5nnc6ccccc65)C(=O)[C@H]3N(CCCO)C(=O)[C@@H]4C2C(=O)O1` (some centres not stated), the composite z-score is -0.326.

Molecule `O=P(NCC1(CC2(c3ccccc3)CO2)CC1)(c1ccccc1)c1ccccc1` (configuration not stated) displayed a composite z-score of 0.376.

As for `CCOC(=O)C1=CC[C@@H](c2ccccc2)N(S(=O)(=O)c2ccc(C)cc2)[C@H]1c1ccc(C#N)cc1`, the composite z-score worked out at 1.19.

For the molecule `COc1cc(NN2C(C(O)c3ccccc3)C=CC3C(=O)N(c4ccccc4)C(=O)C32)cc(OC)c1OC` (configuration not stated), the composite z-score stood at 1.28.

For `Cn1c2c(c3ccccc31)C(=O)C1NC2C=CC1(C)C(=O)OCc1ccccc1` (configuration not stated), the composite z-score was found to be 0.291.

Regarding `Cc1ccc(S[C@]2(C(=O)NCCN3CCOCC3)CC(=O)N(C3CCCCC3)[C@@H]2c2ccc(CO)cc2)cc1`, the composite z-score was determined as 1.21.

For the molecule `COCCOC(=O)N1C(=O)[C@@]2(c3cc(C#CC4=CCCCC4)ccc31)[C@H](c1ccc(OCCO)cc1)N1[C@H](c3ccccc3)[C@H](c3ccccc3)OC(=O)[C@H]1[C@@H]2C(=O)Nc1nc2ccccc2s1`, the composite z-score worked out at 1.18.
